Measurements: ChEMBL document CHEMBL1961873, “Compounds: GSK PKIS; Assays: Nanosyn kinase panel” (2012)

target: Dual specificity tyrosine-phosphorylation-regulated kinase 1B (Homo sapiens) (UniProt Q9Y463); settings: at 1 µM
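Further: values are mean percent inhibition of DYRK1B, from the GSK_PKIS set.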

Sequence of Dual specificity tyrosine-phosphorylation-regulated kinase 1B (Homo sapiens) (Q9Y463 whole entry, looked up): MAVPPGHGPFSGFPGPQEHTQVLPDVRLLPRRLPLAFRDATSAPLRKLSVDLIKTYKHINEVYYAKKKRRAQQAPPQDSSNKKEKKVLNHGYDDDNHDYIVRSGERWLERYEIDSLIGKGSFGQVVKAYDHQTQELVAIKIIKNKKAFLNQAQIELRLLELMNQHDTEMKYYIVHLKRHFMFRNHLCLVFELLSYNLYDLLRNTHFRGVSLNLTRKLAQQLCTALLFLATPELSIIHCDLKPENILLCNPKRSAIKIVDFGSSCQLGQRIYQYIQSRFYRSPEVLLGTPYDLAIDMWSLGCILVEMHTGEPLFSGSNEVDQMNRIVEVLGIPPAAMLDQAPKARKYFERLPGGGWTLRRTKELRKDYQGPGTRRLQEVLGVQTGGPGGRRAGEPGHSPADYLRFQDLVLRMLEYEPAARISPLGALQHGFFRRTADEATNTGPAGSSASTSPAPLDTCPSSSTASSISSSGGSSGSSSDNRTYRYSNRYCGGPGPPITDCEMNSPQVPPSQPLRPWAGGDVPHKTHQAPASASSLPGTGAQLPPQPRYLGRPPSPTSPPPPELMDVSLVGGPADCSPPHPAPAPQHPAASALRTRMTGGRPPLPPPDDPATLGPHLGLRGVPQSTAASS

| SMILES | inhibition [%] |
| --- | --- |
| NS(=O)(=O)c1ccc(-c2ccc3c(NC(=O)C4CC4)n[nH]c3c2)cc1 | 3.29 |
| CCn1c(-c2nonc2N)nc2c(C#CC(C)(C)O)ncc(OCC3CCNCC3)c21 | -0.01 |
| CCn1c(-c2nonc2N)nc2c(C#CCN)ncc(OCCCN)c21 | 7.49 |
| Nc1nonc1-c1nc2cnccc2n1C1CCCCC1 | 71.2 |
| COc1cccc(COc2cc(-n3cnc4ccccc43)sc2C(N)=O)c1 | -2.7 |
| NS(=O)(=O)c1ccc(N/C=C2\C(=O)Nc3ccc4ncsc4c32)cc1 | 44.9 |
| Fc1ccc(-c2ncn(C3CCNCC3)c2-c2ccnc(Oc3ccccc3)n2)cc1 | -5.21 |
| CCn1c(-c2nonc2N)nc2c(C#CC(C)(C)O)nc(O[C@@H](CN)c3ccccc3)cc21 | 9.96 |
| COc1cc2c(cc1Nc1nc(Nc3ccsc3C(N)=O)c3cc[nH]c3n1)N(C(=O)CN(C)C)CCC2 | 4.64 |
| Cc1cc(-c2ccco2)cc(C)c1/C=C/c1cncc(-c2nn[nH]n2)c1 | 0.15 |
| CCn1c(-c2nonc2N)nc2c(C#CC(C)(C)O)ncc(OC[C@@H]3CCCN3)c21 | -1.07 |
| COc1cc(C=NNc2ncnc3c2cnn3Cc2ccccc2)ccc1O | 8.92 |
| NC(=O)c1sc(-n2cnc3cc(C(F)(F)F)ccc32)cc1OCc1ccccc1Br | 0.72 |
| COc1cccc(-n2ncc3c(N/N=C/c4ccncc4)ncnc32)c1 | 53.9 |
